The text below walks through data of PubChem BioAssay (NCATS).

Calls of active or inactive are those of the source. Unless noted, calls follow the shape of the full dose curve.
Potency is read from the fitted curve at half-maximal effect.

Sequence of Glucocorticoid receptor (Homo sapiens) (P04150 whole entry, looked up): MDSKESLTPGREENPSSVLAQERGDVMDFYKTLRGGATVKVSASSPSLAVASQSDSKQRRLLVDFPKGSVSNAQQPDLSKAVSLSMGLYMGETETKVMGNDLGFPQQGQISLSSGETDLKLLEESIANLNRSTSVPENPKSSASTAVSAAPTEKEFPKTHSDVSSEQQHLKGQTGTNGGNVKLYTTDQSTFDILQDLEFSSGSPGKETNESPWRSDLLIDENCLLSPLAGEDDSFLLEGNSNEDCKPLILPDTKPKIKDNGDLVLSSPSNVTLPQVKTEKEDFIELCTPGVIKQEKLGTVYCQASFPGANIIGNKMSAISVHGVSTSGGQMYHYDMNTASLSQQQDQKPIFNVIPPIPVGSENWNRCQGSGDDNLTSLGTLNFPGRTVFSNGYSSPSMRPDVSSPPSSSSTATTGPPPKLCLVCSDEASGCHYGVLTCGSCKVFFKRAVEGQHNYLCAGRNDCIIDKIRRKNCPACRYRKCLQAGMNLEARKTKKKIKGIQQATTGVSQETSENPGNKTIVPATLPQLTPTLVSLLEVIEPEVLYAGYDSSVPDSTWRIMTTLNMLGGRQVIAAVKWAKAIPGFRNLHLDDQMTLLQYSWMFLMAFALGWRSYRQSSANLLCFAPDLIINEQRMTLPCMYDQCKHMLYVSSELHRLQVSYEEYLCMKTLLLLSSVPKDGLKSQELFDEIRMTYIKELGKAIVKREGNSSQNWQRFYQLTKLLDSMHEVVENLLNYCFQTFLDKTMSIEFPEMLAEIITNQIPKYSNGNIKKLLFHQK

The first test concerns the target Glucocorticoid receptor (Homo sapiens) (UniProt P04150). As to the kind of experiment: GR-GFP Redistribution (AID 450;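 active = compounds whose dose series gives a full or clear partial fitted curve of increased nuclear translocation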). The settings on record: U2OS GR-GFP nuclear translocation, laser cytometry, 2 h.
For the molecule `C(=N/Nc1ccccn1)/c1cccnc1`, the Potency was > 46 µM (inactive). The same measure, in the same setting: under `CC1=NNC(=S)NCCCN2CCN(CCCNC(=S)NN=C(C)C=NNC(=S)NCCCN3CCN(CCCNC(=S)NN=C1)CC3)CC2` stands > 46 µM (inactive); under `CN(C)CCN1C(=O)CC[C@]2(C)C1=CC[C@@H]1[C@@H]2CC[C@]2(C)[C@H]1CC[C@]2(C)O`, > 46 µM (inactive). Consider `Nc1ccccc1N=Nc1c(S(=O)(=O)O)cc2cc(S(=O)(=O)O)cc(O)c2c1O`, for which the Potency was > 46 µM (inactive). The same measure, in the same setting: the result for `N#C[C@H](C(=O)O)C(c1c(Cl)cccc1Cl)[C@H](C#N)C(=O)O` reads > 46 µM (inactive).

A further test shares this target. Put plainly: GR-EFC Redistribution (AID 451). The settings on record: CHO-K1 GR-EFC translocation, beta-gal luminescence, 2 h. In short, it runs like this:
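CHO-K1 cells expressing nuclear EA and GR-ED fragments of b-gal; compounds titrated up to 46 uM final, 2 h at 37 C. GR nuclear translocation read as complemented b-gal luminescence after 1 h RT detection.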
As for `O=C(O)[C@H](Cc1ccccc1)N1C(=O)c2ccccc2C1=O`, the Potency is > 9.22 µM (inactive). Same read-out and setting: the result for `COC(=O)c1cc(=O)[nH]c(=O)[nH]1` reads > 9.22 µM (inactive). On the same count and under the same terms, the result for `O=C1CCC[C@H]1C(=O)Nc1ccc2ccccc2c1` reads > 9.22 µM (inactive); that for `COCCn1c(=O)cnc2cnc(N3CCNCC3)nc21`, > 46 µM (inactive). Turning to `N[C@@H](CNO)C(=O)O`, the Potency was > 9.22 µM (inactive). On the same count and under the same terms, under `C[C@@H](SCc1ccccc1)C(=O)O` stands > 9.22 µM (inactive); under `C[N+](C)(C)CC(=O)N/N=C\c1c(O)ccc2ccccc12`, > 9.22 µM (inactive); under `O=C(O)CCn1cnc2c(=S)nc[nH]c21`, > 9.22 µM (inactive). Still for that read-out and setting: under `CCOC(=O)c1c(O)[nH]c(=O)c(CC)c1C` stands > 9.22 µM (inactive); under `Nc1ccc(Cc2ccc(N)c(C(=O)O)c2)cc1C(=O)O`, > 9.22 µM (inactive); under `O=S(=O)(c1ccccc1)N1CCN(S(=O)(=O)c2ccccc2)c2ccccc21`, > 9.22 µM (inactive).

Consider `CN1[C@@H](c2ccccc2)CC(=NO)C[C@H]1c1ccccc1`, for which the Potency was > 9.22 µM (inactive). Consider `CC(C)[C@@H](C(=O)O)N1C(=O)c2ccccc2C1=O`, for which the Potency is > 9.22 µM (inactive). The same measure, in the same setting: the result for `O=c1c2ccccc2c2ccccc2c(=O)n1-c1cc2c3ccccc3ccc2c2ccccc12` reads > 9.22 µM (inactive). For `O=C(O)c1cncc(C(=O)O)c1`, the Potency was > 9.22 µM (inactive).

On to `CC(C)=C[C@H]1[C@@H](COC(=O)c2cc3c(cc2Cl)OCO3)C1(C)C`, for which the Potency is > 9.22 µM (inactive).

With `O=C(O)CCCSc1nc2ccccc2s1`, the Potency was > 9.22 µM (inactive). The same measure, in the same setting: under `O=C(O)/C(Cc1cn[nH]n1)=N\O` stands > 9.22 µM (inactive). Still for that read-out and setting: the result for `O=C(O)C(=Cc1ccnc2ccccc12)C(=O)O` reads > 9.22 µM (inactive). Still for that read-out and setting: under `Cn1c(=O)c2c(ncn2CCSS(=O)(=O)O)n(C)c1=O` stands > 9.22 µM (inactive); under `C=CCNS(=O)(=O)c1ncnc2nc[nH]c12`, > 9.22 µM (inactive). In the case of `CN1CCN(CCCNN)CC1`, the Potency is > 9.22 µM (inactive). Still for that read-out and setting: the result for `c1ccc(CN2COc3c(ccc4c5c(ccc34)CN(Cc3ccccc3)CO5)C2)cc1` reads > 9.22 µM (inactive); that for `CCCS(=O)(=O)O`, > 9.22 µM (inactive); that for `CC(=O)CSCc1ccccn1`, > 9.22 µM (inactive). Consider `CC(C)[C@H](Nc1ncnc2nc[nH]c12)C(=O)O`, for which the Potency was > 9.22 µM (inactive). Turning to `Nc1nc2c(ncn2[C@H]2CC[C@@H](CO)O2)c(=O)n1C(=O)c1ccccc1`, the Potency was > 9.22 µM (inactive). `CC1=C(/C=C\C(=O)O)C(C)(C)CCC1`: the Potency is > 9.22 µM (inactive). Same read-out and setting: under `C[n+]1cccc(/C=C\c2ccc3cccc(O)c3n2)c1` stands > 9.22 µM (inactive). Same read-out and setting: under `COc1ccc(Br)c2c1C[C@H](C(=O)O)CC2` stands > 9.22 µM (inactive); under `COC(=O)c1cc(-c2ccc3ccccc3c2)[nH]c(=O)c1C#N`, > 9.22 µM (inactive). For the molecule `O=C(O)[C@H]1O[C@H]1C(=O)O`, the Potency was > 9.22 µM (inactive). Same read-out and setting: the result for `COc1cc(C(=O)O)c([N+](=O)[O-])c(OC)c1OC` reads > 9.22 µM (inactive). Same read-out and setting: the result for `C[C@H](NCCN(C)C)[C@@H]1CCC2C3CCc4cc(O)ccc4[C@H]3CCC21C` (stereo not given in full) reads > 9.22 µM (inactive). Same read-out and setting: under `O=C(O)/C(Cc1ccc([N+](=O)[O-])cc1)=N/O` stands > 9.22 µM (inactive). `C(=N/Nc1ccccn1)/c1cccnc1`: the Potency was > 9.22 µM (inactive).

With `CC1=NNC(=S)NCCCN2CCN(CCCNC(=S)NN=C(C)C=NNC(=S)NCCCN3CCN(CCCNC(=S)NN=C1)CC3)CC2`, the Potency was > 9.22 µM (inactive).

For `CN(C)CCN1C(=O)CC[C@]2(C)C1=CC[C@@H]1[C@@H]2CC[C@]2(C)[C@H]1CC[C@]2(C)O`, the Potency is > 9.22 µM (inactive).

As for `Nc1ccccc1N=Nc1c(S(=O)(=O)O)cc2cc(S(=O)(=O)O)cc(O)c2c1O`, the Potency was > 9.22 µM (inactive). Take `N#C[C@H](C(=O)O)C(c1c(Cl)cccc1Cl)[C@H](C#N)C(=O)O`: the Potency is > 9.22 µM (inactive).
